Most compounds without a hit are left out; they make up all but 2.4% or so of the library.
POLH inh = blocks human DNA polymerase eta activity. Q9Y253. recombinant Pol eta, fluorescent DNA replication assay. Potency, µM (highest dose often 114 µM), without a hit: at the highest dose activity change, negative = inhibition, actives largely listed as inhibitors. hit rate 1.2% among 390,000. AID 588591; further: on the % scale 0 is the no-effect control and ±100 the full control effect
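Pol eta (10 nM) was preincubated with compounds for 15 min at room temperature, after which fluorescent replication substrate (50 nM final) was added to start the reaction. Fluorescence was read kinetically at 0 and 10 min.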
POLK inh = blocks human DNA polymerase kappa activity. Q9UBT6. purified Pol kappa, fluorescent DNA synthesis assay, 10 min. Potency, µM (titrated, usually from 107 µM), inactives show at the top dose activity, negative = inhibition, actives largely listed as inhibitors. hit rate 0.53% among 400,000; further: on the % scale 0 is the no-effect control and ±100 the full control effect
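Kinetic fluorescence screen: compound preincubated 15 min RT with 10 nM enzyme; 50 nM substrate (final) initiates; reads at 0/10 min.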
Pol iota inh = DNA polymerase iota (human) inhibition. Q9UNA4. Pol iota fluorescent replication assay, 10 min. Potency, µM (top dose mostly 115 µM), without a hit: at the highest dose activity, negative = inhibition, usual class: inhibitors. hit rate 1% among 390,000
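Pol iota at 10 nM preincubated 15 min with compounds at room temperature; reaction started with fluorescent substrate, 50 nM final. Fluorescence read kinetically at 0 and 10 min; buffer-only wells as negative control.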
FEN1 inh = human FEN1 inhibition | hit rate 0.35% among 390,000 | Recombinant FEN1 flap cleavage, fluorescence, 15 min | AID 588795 | P39748 | Potency, µM (top dose mostly 114 µM), for the others: top-dose activity change, negative = inhibition, actives largely listed as inhibitors; further: on the % scale 0 is the no-effect control and ±100 the full control effect; nearly all actives have a fitted effect of over 65% in size
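Nuclease activity of 10 nM FEN1 was measured after 15 min of room-temperature exposure to titrated compounds, by adding 50 nM flap substrate and reading plates at 0 and 15 min.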
WRN inhibitor = WRN helicase (human) inhibition; WRN helicase unwinding, fluorescent forked duplex, kinetic; Potency, µM (doses to about 114 µM), inactives show top-dose activity change, negative = inhibition, actives largely listed as inhibitors; hit rate 0.46% among 360,000; AID 651768; further: on the % scale 0 is the no-effect control and ±100 the full control effect; nearly all actives have a fitted effect of over 55% in size
Target sequence (Q14191 whole entry, looked up): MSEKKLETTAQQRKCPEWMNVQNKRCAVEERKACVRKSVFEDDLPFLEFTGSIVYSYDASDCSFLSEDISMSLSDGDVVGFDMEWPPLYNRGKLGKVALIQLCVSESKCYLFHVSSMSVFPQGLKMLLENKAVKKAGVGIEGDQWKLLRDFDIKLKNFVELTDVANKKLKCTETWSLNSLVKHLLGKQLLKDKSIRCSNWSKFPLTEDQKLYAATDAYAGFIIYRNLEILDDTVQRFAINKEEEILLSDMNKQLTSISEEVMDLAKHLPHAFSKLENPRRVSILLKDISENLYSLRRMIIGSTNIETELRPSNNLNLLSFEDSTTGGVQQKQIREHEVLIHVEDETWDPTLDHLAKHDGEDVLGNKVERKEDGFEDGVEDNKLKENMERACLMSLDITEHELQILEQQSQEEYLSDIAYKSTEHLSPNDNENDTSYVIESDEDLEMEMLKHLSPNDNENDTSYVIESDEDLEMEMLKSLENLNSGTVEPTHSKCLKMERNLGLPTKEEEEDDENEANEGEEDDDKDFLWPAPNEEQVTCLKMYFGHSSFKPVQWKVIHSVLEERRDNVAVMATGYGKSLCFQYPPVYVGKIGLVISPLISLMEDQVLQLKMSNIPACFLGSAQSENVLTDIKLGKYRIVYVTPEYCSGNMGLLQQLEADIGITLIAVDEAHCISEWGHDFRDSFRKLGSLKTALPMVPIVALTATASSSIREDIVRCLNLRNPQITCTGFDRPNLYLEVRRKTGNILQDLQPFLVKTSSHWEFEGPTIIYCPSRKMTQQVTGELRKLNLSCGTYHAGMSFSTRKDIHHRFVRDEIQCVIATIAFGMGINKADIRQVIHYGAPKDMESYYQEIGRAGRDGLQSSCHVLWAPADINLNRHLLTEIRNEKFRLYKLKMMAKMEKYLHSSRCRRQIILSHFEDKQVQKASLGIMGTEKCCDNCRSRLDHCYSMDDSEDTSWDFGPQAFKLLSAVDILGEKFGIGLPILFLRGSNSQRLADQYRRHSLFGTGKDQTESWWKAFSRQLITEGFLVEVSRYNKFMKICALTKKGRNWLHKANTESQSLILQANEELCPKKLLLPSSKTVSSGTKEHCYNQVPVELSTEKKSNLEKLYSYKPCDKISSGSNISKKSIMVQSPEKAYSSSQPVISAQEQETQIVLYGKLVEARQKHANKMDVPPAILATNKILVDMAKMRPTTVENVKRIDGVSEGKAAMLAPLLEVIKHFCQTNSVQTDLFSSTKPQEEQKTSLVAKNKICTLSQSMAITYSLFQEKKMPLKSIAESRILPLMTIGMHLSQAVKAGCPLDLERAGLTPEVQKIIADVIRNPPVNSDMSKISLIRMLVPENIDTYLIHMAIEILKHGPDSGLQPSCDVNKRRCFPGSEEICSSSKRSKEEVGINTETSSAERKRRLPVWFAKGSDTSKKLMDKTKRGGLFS
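Primary qHTS, 1536-well format. 20 nM WRN + compound, 15 min RT; start with 100 nM forked fluorophore/quencher duplex, 2 mM ATP (final); kinetic read ex 525/em 598 nm.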
Pol beta inh = blocks human DNA polymerase beta activity; Potency, µM (highest dose often 114 µM), for inactives: at the highest dose activity change, negative = inhibition, usual class: inhibitors; Pol beta primer extension/strand displacement, fluorescence kinetic; AID 485314; hit rate 1.3% among 340,000; further: on the % scale 0 is the no-effect control and ±100 the full control effect
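Kinetic readout of DNA synthesis with strand displacement by Pol beta. Compound and 10 nM enzyme sit 15 min at room temperature; 50 nM substrate starts the reaction, read immediately and at 10 min.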
An asterisk follows results filed as active; ? = inconclusive; . = no result given; [ ] = remark or other dose. The call rests on the fitted dose curve; in most records, active means well fitted curve in the direction sought with a large enough effect; inconclusive means small, poorly fitted or top-dose-only effect, or another doubt; inactive means no such curve, though single readings can be large; an effect the other way counts as inactive or inconclusive. Potency means the concentration at half of the fitted maximal effect.

SMILES | POLH inh | POLK inh | Pol iota inh | FEN1 inh | WRN inhibitor | Pol beta inh
CC(=O)OCC(=O)C1CCC2C3CC=C4CC(O)CCC4(C)C3CCC12C (configuration not stated) | -16% | 4% | 21% | -9% | 0% | .
C=CCn1c(O)c(CN2CCCCC2)c(C)c(C#N)c1=O | -20% | -10% | 28µM* | -23% | -4% | 10%
O=C1/C(=C/c2ccc(Br)cc2)Oc2cc(O)ccc21 | -24% | -3% | 39% | 0% | 7% | 14µM*
CCOC(=O)c1c(N)n(-c2cccc(OC)c2)c2nc3ccccc3nc12 | -3% | -18%[60.1 µM] | ? | 8% | . | 2%
O=C(Nc1ccc(N2CCOCC2)c(S(=O)(=O)Nc2ccc(Cl)cc2)c1)c1ccc(=O)[nH]n1 | 20µM* | ? | 10µM* | -7% | -6%[11.6 µM] | .
Cc1ccc(NC(=O)CN(c2ccccc2)S(=O)(=O)N(C)C)cc1C | -12% | -1% | -12% | 7% | -14%[57.1 µM] | 7%
O=C(N/N=C/c1ccoc1)c1ccccc1 | ? | -38% | ? | -6% | -20% | 20µM*
Fc1ccc(C(c2ccc(F)cc2)N2CCN(CC=Cc3ccccc3)CC2)cc1 | . | -5%[19.4 µM] | . | . | . | .
CCC(C)[C@H]1CNCCN1CC1(c2ccccc2)CC1 (some centres not stated) | -6% | -5% | ? | -6% | 14% | .
COc1ccc(OCC(=O)Nc2ccc3c(c2)nc(CCn2ccccc2=O)n3C)cc1 | -5% | -31% | 56µM* | -13% | 6%[11.6 µM] | ?
Cc1nc2nc(NC(=O)c3ccc(C(C)(C)C)cc3)[nH]n2c(=O)c1C | -8% | -6% | -18% | 7% | . | 0%
Cc1c2ccccc2nc2c(F)c(NC(C)C)c(F)c(F)c12 | -3% | ? | 18µM* | -20% | -14% | 3%
O=C(O)C1CC=CCC1C(=O)Nc1cccc(F)c1 (configuration not stated) | -6% | -14% | -6% | -2% | -18% | 28µM*
CC(C)c1nn2c(=O)cc(COC(=O)c3cccs3)nc2s1 | -18% | -8% | 24% | 2% | . | -1%
C=CC(C)(C)c1[nH]c2ccccc2c1C1=C(O)C(=O)C(c2c[nH]c3c(CC=C(C)C)cccc23)=C(O)C1=O | . | 1.4µM* | . | . | . | .
CC(=O)N1c2ccc(S(=O)(=O)NCC3CCC(C(=O)N4CCC(C)CC4)CC3)cc2CC1C (configuration not stated) | -14% | -14% | 79µM* | -9% | 2% | 23%
C[N+](C)(CCCCCI)c1ccc(/C=C/c2nc3ccccc3s2)cc1 | . | 45µM* | 79µM* | ? | . | .
CC(C)N=c1scc(-c2cccs2)n1/N=C/c1ccc(O)c(O)c1O | ? | ? | ? | -19% | ? | 2.2µM*
CC(C)(C)n1ncc2c(=O)n(Cc3ccc(SC(=O)O)cc3Cl)cnc21 | . | -10% | -4% | -1% | . | .
Cc1cc(-c2n[nH]c(=S)n2/N=C/c2ccc(Br)s2)n[nH]1 | -12% | -4% | ? | 1% | -16% | 44%
COc1ccccc1C(=O)Nc1nnc(S(=O)(=O)N(C)c2ccc(Cl)cc2)s1 | -14% | -13% | -6% | -8% | . | 10%
CC(C)n1c(O)c(/C=C2\C=NN=C2c2ccccc2)sc1=S | 1% | -8% | -22% | -12% | -4% | -1%
COc1cccc2c1CCCC2CCCN1CCN(C2CCCCC2)CC1 (configuration not stated) | . | 10%[60.1 µM] | . | . | . | .
O=C1NC(Cc2ccccc2)C(=O)N1Cc1ccccc1 (configuration not stated) | -11% | -5% | 26% | -10% | 2% | .
COc1ccc(C(=O)CC(c2ccccc2)C2C(=O)CCCC2=O)cc1 (configuration not stated) | 79µM* | -20% | ? | -19% | -5%[11.6 µM] | -19%
Cc1c(Cl)c(=O)oc2cc(OCC(=O)N3CCCC(C)C3)ccc12 (configuration not stated) | -10% | 4% | 8% | 10% | -30% | .
CC1CCN(CC(=O)Nc2ccc(S(=O)(=O)N3CCC(C)CC3)cc2)CC1 | -25% | -4% | 45% | -8% | ? | -3%
CCOc1ccccc1/C=N/NC(=O)c1cccc(S(=O)(=O)N(CC)CC)c1 | -6% | 0% | 31% | 2% | -10% | -24%
